# Laboratory results: PubChem BioAssay AID2314 (National Center for Advancing Translational Sciences (NCATS), 2010)
# In all, about 300,000 compounds went through this assay and about 37,000 (12%) were called active. The sample as a whole holds a higher share of actives than the screen did. Unmarked numbers belong to inactive results. Rule as the data show it: active = max response mostly above about 13% (no sharp cut-off); inactive = mostly below about 14%.
# Test: Cycloheximide Counterscreen for Small Molecule Inhibitors of Shiga Toxin; also: read at 38.3 µM for the half of the compounds with a filed dose; 0% is about no effect
# Conditions: cell reporter, cycloheximide protein synthesis inhibition counterscreen; active compounds read high
row,Compound,max response
1,COc1ccc(N(CC(=O)NCC2CCCO2)C(=O)CCC(=O)Nc2nccs2)c(OC)c1 (stereo not given),-4%
2,O=C(Nc1cccnc1)c1ccc(Cl)cc1[N+](=O)[O-],-1.02%
3,COc1ccc(CN2CCn3ncc(C(=O)Nc4ccc(Cl)cc4Cl)c3C2=O)cc1,-1.27%
4,CC(=O)Nc1ccc(S(=O)(=O)N2CCN(CCCOc3cc(C)ccc3C)CC2)cc1,-1.97%
5,Cc1cc(C)n(S(=O)(=O)c2cccc([N+](=O)[O-])c2)n1,0.92%
6,O=C(NC1CC1)c1ccc2c(c1)NC(=O)c1ccccc1S2,0.906%
7,O=c1c2ccccc2nc(-c2ccco2)n1-c1ccc(Br)cn1,-3.55%
8,CC(=O)c1cccc(NC(=O)[C@@H](NC(N)=O)C(C)C)c1,-2.8%
9,COC(=O)CSc1nc(C2CC2)nc2ccccc12,-1.2%
10,Cc1ccsc1-c1cc(C(=O)O)c2c(ccc3ccccc32)n1,16.2%
11,O=[N+]([O-])c1cccc(/C=N/Nc2ncc(Br)cn2)c1,29.2% (active)
12,Cc1ccc(OCC(=O)c2cc(C)n(Cc3ccco3)c2C)c([N+](=O)[O-])n1,43.4% (active)
13,CCNC(=O)CCc1nc(-c2ccc(C(C)(C)C)cc2)no1,34.3% (active)
14,CC(C)CC(COCc1ccc(Cl)cc1)N1CCN(C(=O)c2ccc(C(F)(F)F)cc2)CCC1=O (stereo not given),-2.17%
15,C=C(C)C(=O)Nc1cccc(C2=NOC3(C2)C[C@H](C(N)=O)N(C(=O)C(c2ccccc2)c2ccccc2)C3)c1 (stereo not given in full),-6.93%
16,COc1cccc(C(=O)N/N=C(\C)c2cccc(NC(=O)c3ccc(F)cc3)c2)c1OC,27.3% (active)
17,Cc1cc2oc(=O)cc(-c3ccccc3)c2c(C)c1-c1ccc(OC(F)(F)F)cc1,17.1%
18,O=c1c2ccccc2nc(N/N=C/c2ccccc2)n1O,11.3%
19,CCS(=O)(=O)C1=NSC2=NC(=O)/C(=C\c3ccc(OS(=O)(=O)c4ccccc4)cc3)C(=N)N21,23.1% (active)
20,COc1cc(C(=S)N2CCOCC2)ccc1O,-0.128%
21,Cc1ccnc(N2CCCC(C(=O)NC3CC3)C2)n1 (stereo not given),-3.55%
22,Cc1cccc(-c2nnc(SCC(=O)O)n2Cc2ccccc2)c1,-1.57%
23,Cc1cccc2cc3c(N)c(C(=O)N4CCCc5ccccc54)sc3nc12,-2.83%
24,O=C(Nc1ccc(Cl)cc1)OCc1cc(-c2ccccc2)on1,22.5% (active)
25,COc1cccc(CNC(=O)c2n[nH]c3ccccc23)c1,27.4%
